Assay outcomes as filed in PubChem BioAssay.
An excerpt weighted towards active compounds, which were near 2.8% of everything screened.
KKLEB cytotox: reduces viability of KKLEB cystic fibrosis airway cells. KKLEB CF airway cells viability, ATPlite luminescence, overnight; active compounds read low; cells stimulated with P. aeruginosa culture filtrate. activity change (cytotoxicity), % at 5 µM. 0.36% of 360,000 active. AID 602141;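 active = corrected activity change at or below -50% at 5 µM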
Peg3 prom inh: Peg3 promoter activity inhibition | HeLa PEG-Prom luciferase reporter, luminescence, overnight | inhibition, % at 20 µM | 1.7% of 360,000 active | AID 588405;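 active = inhibition of at least 50% at 20 µM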
CF NFkB block: inhibitors of cystic fibrosis induced NF-kB. inhibition, % at 5 µM. KKLEB NF-kB-GFP reporter, PAF-induced, GFP fluorescence overnight. 0.86% of 360,000 active;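 active = at least 50% inhibition at 5 µM, scaled per plate between neutral and stimulator controls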;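 note: PAF is a Pseudomonas aeruginosa culture filtrate used as stimulus; plate controls were PAF-stimulated DMSO wells for no effect and unstimulated DMSO wells for full effect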
HIF-2a inh: inhibitors of HIF-2a; inhibition, % at 18.8 µM; AID 624352; 786-0 RCC cells HIF-2a reporter, luciferase luminescence, overnight; 0.72% of 360,000 active;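 active = inhibition of the luminescence signal of 40% or more relative to plate controls, in a single-dose primary screen at 18.75 µM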
Shn3 3UTR inh: inhibitors of Schnurri-3 3'UTR reporter in osteoblasts. Clone20 osteoblast Shn3 3'UTR firefly luciferase, 24 h. inhibition, % at 12.5 µM. 0.52% of 360,000 active;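 active = mean inhibition of at least 75% with every replicate also reaching 75%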;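 note: 0% = median of neutral control wells and 100% = pilot-screen positive control compound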
MITF TRPM1 inh: MITF TRPM1 promoter inhibition in SK-MEL-5 cells. inhibition, % at 12.5 µM. SK-MEL-5 TRPM1 promoter luciferase, 24 h. 0.83% of 330,000 active;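 active = mean inhibition across replicates of 60% or more, whatever share of single replicates reaches that level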
Starred values were filed as active, the others as inactive; ? = inconclusive; . = no result shown.

SMILES	KKLEB cytotox	Peg3 prom inh	CF NFkB block	HIF-2a inh	Shn3 3UTR inh	MITF TRPM1 inh
CCOc1ccc(-c2cc(C(=O)NCCCn3ccnc3)c3cc(Br)ccc3n2)cc1	-45	106*	-167	7	-4	?
CCN(CC)CCNC(=O)c1ccc(NC(=O)c2cccc(S(=O)(=O)N3CCc4ccccc43)c2)cc1	-18	77*	6	11	17	58
O=C(COc1ccccc1)N/N=C/c1ccc([N+](=O)[O-])o1	6	-37	-27	-18	-5	68*
CCOc1cc(/C=C2\C(=O)N(c3nc(-c4ccc(Br)cc4)cs3)N=C2c2ccccc2)ccc1O	14	51*	-2	15	-5	-2
CCOC(=O)N1CCC2(CC1)NC(=O)c1ccccc1N2	-2	-7	-35	2	-6	.
O=C(Cc1ccccc1)Nc1ncnc2c1C(c1ccccc1)c1c(ccc3ccccc13)O2 (configuration not stated)	-13	53*	18	21	25	16
CCOCC(=O)Nc1nc2ccc(C)cc2s1	-9	-282	23	-229	-57	-76
Cc1ccc(S(=O)(=O)N2C[C@@H]3[C@H]4CC[C@H](C4)[C@@H]3[C@@H](C)[C@@H]2C2CCCCC2=O)cc1 (some centres not stated)	0	7	8	-11	0	-3
O=C(N/N=C/c1ccco1)c1cc(-c2ccccc2)nc2ccccc12	6	0	-53	-17	-6	12
CCN1C(=O)CC(C(C)C)N(C2CCCC2)c2nc(Nc3ccc(C(=O)NC4CCN(C)CC4)cc3OC)ncc21 (configuration not stated)	-18	66*	-69	19	-55	84*
COc1ccc(-c2c[n+](CC(=O)OC3CC(C)CCC3C(C)C)c3n2CCC3)cc1 (configuration not stated)	-7	28	23	4	82	86*
COC(=O)[C@@]12CCCCN1[C@H](c1ccc(-c3cc(C(C)=O)cs3)cc1)[C@H]1C(=O)N(C)C(=O)[C@H]12	-2	74*	26	17	24	36
Cc1c(COc2ccc3ccccc3c2)nnn1CC(=O)NS(=O)(=O)c1ccccc1C(F)(F)F	-2	6	19	12	-20	.
CCc1ccc(C2c3[nH]c4ccccc4c3CCN2C(=O)CN2CCN(CC)CC2)cc1 (configuration not stated)	-19	84*	13	6	-11	43
CCN1/C(=C/c2cc[n+](C)cc2)C=Cc2cc(C)ccc21	1	61*	-46	6	80	70*
CC(C)C[C@@H](CO)N(Cc1ccccc1)S(=O)(=O)N(Cc1ccccc1)[C@H](CO)CC(C)C	-20	83*	40	-5	?	-2
COc1cc(C)c(NC(=O)C2CCN(S(=O)(=O)c3cccs3)CC2)cc1OC	9	10	-17	1	-12	2
CC1=C/C(=C(\c2ccc(O)c(C)c2)c2ccccc2S(=O)(=O)O)C=CC1=O	-5	12	9	12	-4	17
Cc1ccc(Cn2cc(CN3CC(N4CCN(CCO)CC4)CS3(=O)=O)nn2)cc1 (configuration not stated)	.	.	.	5	.	.
CCOc1ccccc1N1CCN(c2ncnc3scc(-c4ccc(OC)cc4)c23)CC1	-8	59*	36	22	21	7
Cc1ccc(S(=O)(=O)NC(=NCc2ccccc2)c2ccc(F)cc2)cc1	-8	51*	14	26	1	0
COc1ccc(CCNc2ccc(C(=O)O)cc2[N+](=O)[O-])cc1OC	-3	2	0	12	5	-2
COc1ccccc1NC(=O)Nc1nc(C(N)C2CCCCC2)cs1 (configuration not stated)	-14	82*	7	3	-1	.
COCCNc1nc(NCc2cccc(OC)c2OC)c2sccc2n1	-10	12	5	10	39	.
CN(C(=O)COC(=O)CCC1CCCCC1)c1c(N)n(Cc2ccccc2)c(=O)[nH]c1=O	0	19	17	10	-6	4
SMILES	KKLEB cytotox	Peg3 prom inh	CF NFkB block	HIF-2a inh	Shn3 3UTR inh	MITF TRPM1 inh
COC(=O)[C@H](CC(C)C)NC(=O)Cn1cnc2c(SC)nc(N)nc21	0	-1	-2	9	-3	2
COc1ccc(CCNc2cc(N3CCN(C(=O)c4ccccc4F)CC3)ccc2[N+](=O)[O-])cc1OC	-1	45	6	-9	88*	83*
COc1ccc(C(=O)Nc2nc3cc4c(cc3s2)OCO4)c(OC)c1	-54*	-204	49	-308	-63	-70
Brc1ccc2ncnc(Nc3ccc(N4CCOCC4)cc3)c2c1	2	3	67*	5	-5	11
O=C(NC1CCCCC1)C(=O)c1c[nH]c2ccccc12	-3	-282	-43	-311	-26	-64
O=C(CNC(=O)c1ccccc1)OCN1C(=O)c2ccccc2C1=O	-3	-1	5	-3	-1	6
Cn1nnc(NC(=S)NC(=O)c2cc(Cl)ccc2Cl)n1	-4	16	2	0	0	-9
COc1ccccc1OCCCCN1CCCCC1	-9	0	10	18	9	3
Cc1nc(NC(=O)CSc2nccn2C)sc1C(=O)N(C)C	20	-31	-12	-67	-23	-19
Cc1ccc(NC(=O)c2c(F)cccc2Cl)cc1S(=O)(=O)N1CCOCC1	-3	16	-1	-9	17	0
COc1ccccc1OCCCCn1c(C(C)O)nc2ccccc21 (configuration not stated)	1	20	6	17	-16	-6
CC(OC(=O)CCCN=C1NS(=O)(=O)c2ccccc21)C(=O)Nc1ccc(F)cc1Cl (configuration not stated)	15	10	-9	10	-11	-9
CN1CCN(CCCN2c3ccccc3Sc3ccc(Cl)cc32)CC1	38	63*	42	5	-29	-14
CCS(=O)(=O)c1ccc(O)c(NC(=O)NC2CCCCC2)c1	-2	-8	-4	-21	2	-12
O=C1C(SCCO)=C(SCCO)C(=O)c2ccccc21	-6	100*	72*	97*	93*	111*
OCCN1CCN(CCCN2c3ccccc3Sc3ccc(C(F)(F)F)cc32)CC1	-17	61*	18	-4	-5	-4
O=[N+]([O-])c1ccc2nc(NN=Cc3ccc(O)cc3)sc2c1	-6	72*	34	-193	16	21
NC(COCc1ccccc1)c1csc(NC(=O)Nc2cccc(C(F)(F)F)c2)n1 (configuration not stated)	-83*	100*	86*	12	59	.
Nc1nc2nn(-c3ccccc3)nc2c(=O)[nH]1	-5	-172	-1	-100	-11	-48
O=C(Cn1nc(CNc2ccc(Cl)cc2)[n+]2c1CCCCC2)c1ccccc1	6	3	4	-2	-9	16
